Experimental data published in PubChem BioAssay (Tox21).
Inconclusive results are not listed. The source made the active and inactive calls. Unless noted, calls follow the shape of the dose curve; as a rule, active = well fitted curve in the direction sought with a large enough effect in the repeat runs; inconclusive = weak or mixed curves; inactive = no such curve, though single readings can be large; an effect the other way counts as inactive or inconclusive.

Tests used:
[1] = qHTS assay to identify small molecule antagonists of the glucocorticoid receptor (GR) signaling pathway - cell viability counter screen (AID 720693); also: nearly all actives have a fitted effect of over 55% in size
[2] = qHTS assay for identifying genotoxic compounds that show differential cytotoxicity against isogenic chicken DT40 cell lines with known DNA damage response pathways - wild type cell line (AID 743012); also: nearly all actives have a fitted effect of over 60% in size; also: potency is read from the fitted curve at half-maximal effect
Procedure, shortened: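 Using parental DT40 (300 cells/well), compounds delivered in DMSO incubate 40 h at 37 C/5% CO2. CellTiter-Glo reagent then stands 30 min at room temperature, and luminescence gives cell viability.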

[3] = qHTS assay for identifying genotoxic compounds that show differential cytotoxicity against isogenic chicken DT40 cell lines with known DNA damage response pathways - Rad54/Ku70 mutant cell line (AID 743015); also: nearly all actives have a fitted effect of over 60% in size; also: potency is read from the fitted curve at half-maximal effect
[4] = qHTS assay to identify small molecule antagonists of the androgen receptor (AR) signaling pathway - cell viability counter screen (AID 743033; also: nearly all actives have a fitted effect of over 45% in size)
[5] = qHTS assay to identify small molecule antagonists of the androgen receptor (AR) signaling pathway using the MDA cell line - cell viability counter screen (AID 743041; also: nearly all actives have a fitted effect of over 45% in size)
Procedure, shortened: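 Viability counter screen run alongside the AR antagonist reporter: cells seeded 5 h before compound, R1881 added, 16 h incubation at 37C without CO2, fluorescent CellTiter-Fluor signal quantified.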

[6] = qHTS assay to identify small molecule antagonists of the thyroid receptor (TR) signaling pathway - cell viability counter screen (AID 743064); also: nearly all actives have a fitted effect of over 50% in size
Procedure, shortened: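 In rat pituitary GH3.TRE-Luc reporter cells co-exposed to compound and 1 nM T3 for 23.5 h, cytotoxicity was assessed with CellTiter-Fluor in the same wells, read by fluorescence.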

[7] = qHTS assay to identify small molecule antagonists of the thyroid receptor (TR) signaling pathway (AID 743065); also: nearly all actives have a fitted effect of over 55% in size; also: potency is read from the fitted curve at half-maximal effect
Procedure, shortened: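 GH3.TRE-Luc rat pituitary cells carrying two TR response elements driving luciferase were plated for 4 h, given compound plus 1 nM T3 (final), and incubated 23.5 h at 37 C. ONE-Glo luminescence measured reporter inhibition; CellTiter-Fluor fluorescence tracked cytotoxicity.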

[8] = system: thyroid hormone receptor (rat, GH3 cells); test: qHTS assay to identify small molecule agonists of the thyroid receptor (TR) signaling pathway (AID 743066; calls by dose curve)
[9] = qHTS assay to identify small molecule antagonists of the estrogen receptor alpha (ER-alpha) signaling pathway - cell viability counter screen (AID 743074; calls by dose curve;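 also: HEK293 cells carrying ER-alpha-UAS-bla reporter stimulated with 17beta-estradiol; nearly all actives have a fitted effect of over 45% in size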)
[10] = qHTS assay to identify small molecule antagonists of the estrogen receptor alpha (ER-alpha) signaling pathway using the BG1 cell line - cell viability counter screen (AID 743081);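 also: compound given together with 17beta-estradiol as the ER stimulus; series mostly up to about 70 µM; nearly all actives have a fitted effect of over 45% in size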
Aromatase (Homo sapiens) = Aromatase (Homo sapiens) (UniProt P11511); test: qHTS assay to identify aromatase inhibitors (AID 743083); also: series mostly up to about 70 µM; nearly all actives have a fitted effect of over 55% in size
[11] = qHTS assay for identifying genotoxic compounds that show differential cytotoxicity against isogenic chicken DT40 cell lines with known DNA damage response pathways - Rev3 mutant cell line (AID 743014); also: nearly all actives have a fitted effect of over 55% in size; also: potency is read from the fitted curve at half-maximal effect
[12] = biological target: Estrogen receptor (Homo sapiens) (UniProt P03372); test: qHTS assay to identify small molecule agonists of the estrogen receptor alpha (ER-alpha) signaling pathway (AID 743075; calls by dose curve;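 also: HEK293 GripTite cells with ER-alpha and UAS-driven beta-lactamase reporter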)
[13] = biological target: Estrogen receptor (Homo sapiens) (UniProt P03372); test: qHTS assay to identify small molecule agonists of the estrogen receptor alpha (ER-alpha) signaling pathway using the BG1 cell line (AID 743079); also: nearly all actives have a fitted effect of over 20% in size; also: potency is read from the fitted curve at half-maximal effect
[14] = qHTS assay to identify small molecule antagonists of the estrogen receptor alpha (ER-alpha) signaling pathway using the BG1 cell line (AID 743080; calls by dose curve;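 also: BG1 cells stimulated with 17beta-estradiol alongside compound; series mostly up to about 70 µM; nearly all actives have a fitted effect of over 25% in size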)
Procedure, shortened: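 After 5 days in phenol-red-free 10% charcoal-stripped FBS medium, BG1-Luc-4E2 cells were seeded, left 24 h at 37 C, co-treated with compounds and 17beta-estradiol for 21.5 h, then assayed for viability and luciferase.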

[15] = biological target: Estrogen receptor (Homo sapiens) (UniProt P03372); test: qHTS assay to identify small molecule antagonists of the estrogen receptor alpha (ER-alpha) signaling pathway (AID 743069; active = well fitted curve in the direction sought with a large enough effect in the signal ratio in the repeat runs, not every such curve was filed as active; the % refers to the signal ratio)
Procedure, shortened: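 Estradiol-stimulated ER-alpha-UAS-bla HEK293 cells, 18 hr compound exposure at 37C. LiveBLAzer B/G substrate, 2 hr RT, fluorescence read.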

[16] = biological target: Androgen receptor (Homo sapiens) (UniProt P10275); test: qHTS assay to identify small molecule antagonists of the androgen receptor (AR) signaling pathway (AID 743035; active = well fitted inhibition curve with a large enough effect in the signal ratio in the repeat runs, not every such curve was filed as active; the % refers to the signal ratio)
Procedure, shortened: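 Using qHTS, AR-UAS-bla GripTite HEK293 cells received compound, then R1881, and were cultured 16 h at 37C/5% CO2 before a 2 h room-temperature LiveBLAzer B/G FRET substrate step and fluorescence measurement.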

[17] = biological target: Androgen receptor (Homo sapiens) (UniProt P10275); test: qHTS assay to identify small molecule agonists of the androgen receptor (AR) signaling pathway (AID 743036; active = well fitted activation curve with a large enough effect in the signal ratio in the repeat runs, with a control signal flat, not every such curve was filed as active; the % refers to the signal ratio)
Procedure, shortened: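 Cell-based FRET reporter assay: HEK293 line with a UAS-beta-lactamase construct, compounds added in DMSO, 16 h exposure at 37C, then 2 h substrate step at room temperature and fluorescence intensity read.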

[18] = biological target: Androgen receptor (Homo sapiens) (UniProt P10275); test: qHTS assay to identify small molecule agonists of the androgen receptor (AR) signaling pathway using the MDA cell line (AID 743040; also: nearly all actives have a fitted effect of over 20% in size)
Procedure, shortened: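 Luminescence from ONE-Glo, read after 30 min at room temperature, reflects MMTV-driven luciferase in MDA-kb2 cells (AR- and GR-responsive). Treatment lasted 16 h at 37C, 0% CO2.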

[19] = biological target: Androgen receptor (Homo sapiens) (UniProt P10275); test: qHTS assay to identify small molecule antagonists of the androgen receptor (AR) signaling pathway using the MDA cell line (AID 743042; also: nearly all actives have a fitted effect of over 55% in size)
Procedure, shortened: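 MDA-kb2 cells (human breast carcinoma, stably carrying an MMTV-luciferase reporter responsive to AR and GR) were plated at 3,000 cells/well and preincubated 5 hr at 37C, then given compound plus R1881 agonist for 16 h. ONE-Glo luminescence was read.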

Measured: Potency

Estrogen receptor (Homo sapiens), sequence (P03372 whole entry, looked up): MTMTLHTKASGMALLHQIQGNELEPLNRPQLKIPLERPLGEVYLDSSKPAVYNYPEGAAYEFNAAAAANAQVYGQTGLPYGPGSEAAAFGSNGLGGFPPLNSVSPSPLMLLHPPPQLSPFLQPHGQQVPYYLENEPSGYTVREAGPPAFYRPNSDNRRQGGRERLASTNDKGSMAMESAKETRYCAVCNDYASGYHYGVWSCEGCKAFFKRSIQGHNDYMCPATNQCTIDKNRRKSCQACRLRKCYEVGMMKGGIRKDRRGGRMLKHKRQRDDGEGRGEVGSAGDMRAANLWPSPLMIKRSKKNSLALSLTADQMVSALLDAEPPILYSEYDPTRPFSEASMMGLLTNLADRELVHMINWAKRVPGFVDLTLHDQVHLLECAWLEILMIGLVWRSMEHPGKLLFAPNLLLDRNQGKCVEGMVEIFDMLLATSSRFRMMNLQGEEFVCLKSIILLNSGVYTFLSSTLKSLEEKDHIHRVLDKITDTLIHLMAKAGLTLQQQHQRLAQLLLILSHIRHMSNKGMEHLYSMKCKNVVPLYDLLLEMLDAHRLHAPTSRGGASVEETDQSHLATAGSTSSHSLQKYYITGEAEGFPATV
Aromatase (Homo sapiens), sequence (P11511 whole entry, looked up): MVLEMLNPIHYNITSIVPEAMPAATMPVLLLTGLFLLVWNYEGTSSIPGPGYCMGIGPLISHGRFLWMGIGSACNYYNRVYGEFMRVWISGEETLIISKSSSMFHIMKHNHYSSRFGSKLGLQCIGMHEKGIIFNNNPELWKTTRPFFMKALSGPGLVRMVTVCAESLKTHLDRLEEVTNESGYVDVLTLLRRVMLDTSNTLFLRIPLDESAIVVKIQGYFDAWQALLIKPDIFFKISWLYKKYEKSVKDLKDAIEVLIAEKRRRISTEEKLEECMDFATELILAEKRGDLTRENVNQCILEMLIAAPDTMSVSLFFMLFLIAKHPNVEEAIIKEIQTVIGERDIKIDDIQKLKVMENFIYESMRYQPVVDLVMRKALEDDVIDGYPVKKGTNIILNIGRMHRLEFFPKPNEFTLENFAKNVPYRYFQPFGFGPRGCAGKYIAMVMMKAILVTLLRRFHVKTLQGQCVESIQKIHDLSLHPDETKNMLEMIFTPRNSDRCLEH
Androgen receptor (Homo sapiens), sequence (P10275 whole entry, looked up): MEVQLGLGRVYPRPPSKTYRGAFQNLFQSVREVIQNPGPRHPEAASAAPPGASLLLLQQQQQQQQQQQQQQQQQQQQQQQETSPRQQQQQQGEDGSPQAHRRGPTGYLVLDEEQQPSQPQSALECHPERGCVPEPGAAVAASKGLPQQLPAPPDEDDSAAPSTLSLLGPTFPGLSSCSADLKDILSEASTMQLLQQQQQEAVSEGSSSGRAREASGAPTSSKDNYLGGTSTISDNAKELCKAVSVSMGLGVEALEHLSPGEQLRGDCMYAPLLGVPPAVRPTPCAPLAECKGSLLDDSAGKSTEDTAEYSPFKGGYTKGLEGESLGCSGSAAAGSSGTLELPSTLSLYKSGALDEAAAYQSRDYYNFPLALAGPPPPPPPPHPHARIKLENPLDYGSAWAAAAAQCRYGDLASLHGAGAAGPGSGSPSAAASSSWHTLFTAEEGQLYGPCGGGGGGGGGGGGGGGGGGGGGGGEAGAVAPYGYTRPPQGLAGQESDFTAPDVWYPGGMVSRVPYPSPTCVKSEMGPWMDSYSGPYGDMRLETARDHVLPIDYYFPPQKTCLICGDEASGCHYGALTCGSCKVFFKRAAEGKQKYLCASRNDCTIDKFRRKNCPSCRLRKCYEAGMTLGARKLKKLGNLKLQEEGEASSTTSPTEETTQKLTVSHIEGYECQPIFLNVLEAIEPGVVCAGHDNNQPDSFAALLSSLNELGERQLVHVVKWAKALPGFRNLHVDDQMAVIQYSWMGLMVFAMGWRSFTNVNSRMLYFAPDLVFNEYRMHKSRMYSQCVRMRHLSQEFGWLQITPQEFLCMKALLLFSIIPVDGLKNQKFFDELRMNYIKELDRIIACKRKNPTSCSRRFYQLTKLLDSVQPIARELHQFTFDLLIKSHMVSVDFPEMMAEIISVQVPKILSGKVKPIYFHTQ

CC1(C)S[C@@H]2[C@H](NC(=O)C(C(=O)O)c3ccccc3)C(=O)N2[C@H]1C(=O)O (some centres undefined)
inactive: [1] | [2] | [3] | [4] | [5] | [6] | [7] | [8] | [9] | [10] | Aromatase (Homo sapiens)

CC(=O)N(CC(O)CN(C(C)=O)c1c(I)c(C(=O)NCC(O)CO)c(I)c(C(=O)NCC(O)CO)c1I)c1c(I)c(C(=O)NCC(O)CO)c(I)c(C(=O)NCC(O)CO)c1I (centres undefined)
not listed: [4] | [6] | [15] | [16] | [17] | [18] | [19]
inactive: all other assays above

CCCNC(C)(C)COC(=O)c1ccccc1
not listed: [6] | [11] | [15] | [16] | [17] | [18] | [19]
inactive: all other assays above

CCCCCCOc1ccc(N)cc1
inactive: [1] | [4] | [5] | [6] | [8] | [12] | [10]
active: [2] 61.1 µM | [11] 43.3 µM | [3] 54.5 µM | [13] 9.69 µM

CCN(CC)C(=O)N(CC)CC
inactive: [1] | [2] | [3] | [4] | [5] | [6] | [8] | [9] | [10] | Aromatase (Homo sapiens)

CCCCCCCCOC(=O)CCCCCCCCC(=O)OCCCCCCCC
active: [2] 68.6 µM | [11] 17.2 µM
not listed: [3] | [7] | [16] | [17] | [18] | [19]
inactive: all other assays above

Cc1c(C(=O)NCCO)[n+](=O)c2ccccc2n1[O-]
not listed: [3] | [7] | [11] | [12] | [13] | [14] | [15]
inactive: all other assays above

CCC1(C)NC(=O)NC1=O (centres undefined)
inactive: [1] | [2] | [11] | [3] | [4] | [5] | [6] | [8] | [10] | Aromatase (Homo sapiens)

O=C(O)C(=O)Cc1c[nH]c2ccccc12
not listed: [7] | [8] | [14] | [15] | [16] | [17] | [18] | [19]
inactive: all other assays above

O=C1Nc2ccc([N+](=O)[O-])cc2C1=O
inactive: [1] | [2] | [3] | [4] | [6] | [8] | [9]

FC(F)(F)C(F)(F)C(F)(F)C(F)(F)C(F)(F)C(F)(F)C(F)(F)C(F)(F)Br
not listed: [4] | [16] | [17] | [18] | [19]
inactive: all other assays above

CCCCC(=O)O[C@]1(C(=O)CO)[C@H](C)C[C@H]2[C@@H]3CCC4=CC(=O)C=C[C@]4(C)[C@@]3(F)[C@@H](O)C[C@@]21C
active: [2] 26.6 µM
inactive: [1] | [5] | [6] | [8] | [9] | [12] | [13] | [10] | Aromatase (Homo sapiens)

CCCCC(CC)COC(=O)COc1cc(Cl)c(Cl)cc1Cl (centres undefined)
not listed: [6] | [7] | [15] | [16] | [17] | [18] | [19]
inactive: all other assays above

CC(=O)OC(C)OC(C)=O
active: [11] 70.7 µM
not listed: [3] | [12] | [13] | [14] | [15]
inactive: all other assays above

NCCC(O)(P(=O)(O)O)P(=O)(O)O
inactive: [1] | [2] | [11] | [3] | [4] | [5] | [9] | [10] | Aromatase (Homo sapiens)

CCCCCOc1ccc(C2SC(=O)NC2=O)cc1OCC (centres undefined)
active: [7] 2.37 µM
not listed: [8] | Aromatase (Homo sapiens) | [11] | [16]
inactive: all other assays above

CC(=O)OC1C2(C)CCC(C2)C1(C)C (centres undefined)
not listed: [3] | [16] | [17] | [18] | [19]
inactive: all other assays above

CC(=O)N[C@@H](CC(C)C)C(=O)O
not listed: [6] | [11] | [13] | [16] | [17] | [18] | [19]
inactive: all other assays above

CCCCNc1ccc(C(=O)OCCN(CC)CC)cc1
active: [2] 2.37 µM | [11] 1.68 µM | [3] 2.37 µM
inactive: [1] | [4] | [5] | [8] | [15] | [12] | [13] | [14] | Aromatase (Homo sapiens)

CCCCCCCCCCCCOCCOS(=O)(=O)O
active: [7] 68.6 µM
not listed: [3] | [6] | [13] | [15] | [16] | [17] | [18] | [19]
inactive: all other assays above

NNS(=O)(=O)c1ccc(Oc2ccc(S(=O)(=O)NN)cc2)cc1
active: [11] 27.3 µM
not listed: [2] | [16] | [17] | [18] | [19]
inactive: all other assays above
